Tgondii IFNg: T. gondii growth inhibition with IFN-gamma, primary screen, cell-based; Toxoplasma gondii growth in IFN-gamma-treated host cells; stronger effect = lower value; activity change, negative = inhibition, % (test concentration not listed); hit rate 3.8% among 69,000; in the data active means activity change below about -70%, passing the limit was not always enough;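 further: host cells are HeLa cells infected with Toxoplasma gondii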
Large screens that a line does not name were inactive; ! = not confirmed by another sample. Shown is part of a subset that was picked to be rich in hits.

CCCNC(=O)c1nc2c(o1)CN(Cc1cccnc1)C2	none
C[C@H](CO)N1C[C@H](C)[C@H](CN(C)Cc2ccc(Cl)c(Cl)c2)Oc2ccc(NC(=O)C3CCCCC3)cc2CC1=O	none
C[C@@H]1CN([C@@H](C)CO)C(=O)c2cccc(NC(=O)Nc3ccc(F)cc3)c2O[C@H]1CN(C)S(=O)(=O)c1ccc(Cl)cc1	none
COC(=O)c1ccc(C(=O)OC)c(NC(=O)C(C)C)c1	none
Cc1ccc(CN(Cc2nc[nH]c2C)C2CC2)s1	none
O=C(NCCc1csc(-c2ccccc2)n1)c1cccs1	none
CNC(=O)[C@H]1C[C@@H]2CN(Cc3cnn(C)c3)C[C@@H]2N1C(C)=O	none
Fc1ccc(Cc2nc(C3CCCN3Cc3ccnc(N4CCOCC4)n3)n[nH]2)cc1 (stereo not given)	none
CC(C)(C#N)c1ccc(N2C(=O)OCc3cnc4ccc(-c5cnc6ccccc6c5)cc4c32)cc1	Tgondii IFNg -85
COc1ccc(S(=O)(=O)N2CCC3(CC2)Nc2cc(C)ccc2-n2cccc23)cc1	none
C=C(C)CN(C)C(=O)C12CC3CC(C)(CC(C)(C3)C1)C2	none
CCOc1cccc(C2c3[nH]c4ccccc4c3CCN2C(=O)c2cccs2)c1 (stereo not given)	none
CCOC(=O)C1CN(S(=O)(=O)c2ccc(C)cc2)c2ccccc2O1 (stereo not given)	none
CCOc1ccccc1NC(=O)N1CCC2(CC1)NC(=O)c1ccc(Cl)cc1N2C	none
C[C@H](CO)N1C[C@H](C)[C@H](CN(C)CC2CC2)OCCCC[C@H](C)Oc2ccc(NC(=O)c3ccccc3)cc2C1=O	Tgondii IFNg -83
CCc1ccc(CN(Cc2ccncc2)Cc2ccc(F)cc2)nc1	none
COc1ccccc1C(=O)C1C(=O)NC23CCN(C)CC2C1c1cc(Cl)ccc1O3 (stereo not given)	Tgondii IFNg -87
O=C(Nc1cc(Cl)c(-n2cccc2)cc1Cl)c1ccc(Cl)cc1	none
Cc1ccc2[nH]cc(CCN3CC(C(=O)NC4CCCCCCC4)CC3=O)c2c1 (stereo not given)	none
CC(C)CNC(=O)C1=NOC2(CCN(Cc3ccc(C(C)C)cc3)C2)C1 (stereo not given)	Tgondii IFNg -82.4
Cc1ccc(C2c3[nH]c4ccccc4c3CCN2C(=O)c2ccccc2Br)cc1 (stereo not given)	none
C[C@@H]1CN([C@@H](C)CO)C(=O)c2cc(/C=C/c3ccccc3)cnc2O[C@@H]1CN(C)S(=O)(=O)c1ccccc1F	none
C=CCOc1ccccc1CN1CCC2(CC1)C(=O)N(Cc1cccc3ccccc13)C(=O)N2CC	none
O=C(c1cc2c(c3ccccc13)NC1CCC2(C(F)(F)F)O1)C(F)(F)F (stereo not given)	none
CC(=O)NC(C)c1ccc(-c2ccc3c(c2)OCO3)cc1 (stereo not given)	none
COc1ccc(S(=O)(=O)Nc2ccc3c(c2)C(=O)N([C@@H](C)CO)C[C@@H](C)[C@@H](CN(C)Cc2ccc(C(F)(F)F)cc2)OCCCC[C@H](C)O3)cc1	Tgondii IFNg -120
O=C(NCC(c1ccccc1)c1c[nH]c2ccccc12)c1ccc(C(F)(F)F)cc1 (stereo not given)	Tgondii IFNg -88.1
CC(=O)Nc1nonc1-c1ccccc1	none
N#CCS(=O)(=O)c1ccc(OC(F)(F)F)cc1	none
C[C@@H]1CN([C@@H](C)CO)C(=O)Cc2cc(NC(=O)C3CCCCC3)ccc2O[C@@H]1CN(C)Cc1ccc(Cl)c(Cl)c1	Tgondii IFNg -87
O=C(Cc1ccc(Cl)cc1)NCCc1csc(-c2cccc(F)c2)n1	none
COc1ccccc1CNc1nc(-c2nnc(-c3ccccc3)o2)nc2ccccc12	Tgondii IFNg -96
Cn1ncc2c3ccccc3n(CC(=O)NCc3cccnc3)c2c1=O	none
O=C(c1ccn[nH]1)N1CCC(c2cc3nc(-c4cccs4)cc(C(F)(F)F)n3n2)C1 (stereo not given)	none
COc1cccc(-c2ccc3c(c2)O[C@H](CN(C)Cc2cccnc2)[C@H](C)CN([C@@H](C)CO)S3(=O)=O)c1	none
Cc1occc1C(=O)N1C[C@H]2COC[C@@H](CC(=O)N3CCOCC3)[C@H]2C1	none
CN(C)Cc1cnc2n1CCN(C(=O)Cc1ccsc1)CC2	none
O=C(CC(SC(=O)c1ccccc1)c1ccc(Cl)cc1)c1ccccc1 (stereo not given)	none
O=C(N[C@@H]1CN(c2ncccn2)[C@H]2COC[C@@H]12)c1cscn1	none
Cc1cc(C)n(CCC(=O)N2CCCC2c2ccccc2C)c(=O)n1 (stereo not given)	none
CNC(=O)c1ccccc1Nc1nc(Nc2ccc3c(c2OC)CCC[C@H](N2CCN(CCO)CC2)C3)ncc1Cl	Tgondii IFNg -75
COc1c(F)cccc1C(=O)NCC1CCN(C2CCOCC2)C1 (stereo not given)	none
CC(C)N(C)[C@@H]1CCN(C2CCOCC2)[C@@H]1Cc1cnn(C)c1	none
O=C(NC12CC3CC(CC(C3)C1)C2)c1cccnc1	none
COc1ccc(-c2nc(C)c(CCNC(=O)c3cc(OC)c(OC)c(OC)c3)s2)cc1	none
Cc1ccc2c(c1)N(C(=O)Cn1c(=O)cc(C(=O)N3CCCCC3)c3ccccc31)CCO2	none
Cc1oc(-c2ccc(NC(=O)c3ccc(F)cc3)cc2)nc1Cn1cccn1	none
CC(CNc1nc(-c2nnc(-c3ccccc3)o2)nc2ccccc12)c1ccccc1 (stereo not given)	Tgondii IFNg -115
CCN1C[C@H]2COC[C@H](CC(=O)NCc3ccco3)[C@H]2C1	none
COc1ccccc1NC(=O)Cn1c(=O)cc(-c2nc(C3CC3)no2)c2ccccc21	none
CC[C@H](C)[C@H]1O[C@]2(CC[C@@H]1C)C[C@@H]1C[C@@H](C/C=C(\C)[C@@H](O[C@H]3C[C@H](OC)[C@@H](O[C@H]4C[C@H](OC)[C@@H](O)[C@H](C)O4)[C@H](C)O3)[C@@H](C)/C=C/C=C3\CO[C@@H]4[C@H](O)C(C)=C[C@@H](C(=O)O1)[C@]34O)O2	Tgondii IFNg -87!
O=S(=O)(c1cc2ccccc2o1)N1CC(c2ccccn2)C1	none
Cc1ccc(C2c3[nH]c4ccccc4c3CCN2C(=O)c2ccccc2)cc1 (stereo not given)	none
C[C@H](CO)N1C[C@H](C)[C@H](CN(C)C(=O)NC2CCCC2)Oc2cc(-c3cncnc3)ccc2S1(=O)=O	none
CN1CCc2ncc(CNC(=O)c3nccn3C)n2CC1	none
CCOc1ccccc1-c1nc(Cn2c(=O)c3c(C)cc(C)nc3n(-c3ccccc3)c2=O)c(C)o1	none
COc1ccc(C(=O)NCCc2sc(-c3cccc(C)c3)nc2C)cc1	none
Cn1ccnc1CN1CCCC(O)(c2nccn2C)CC1 (stereo not given)	none
COCc1nnc2n1CCN(C(=O)c1ccn[nH]1)C2	none
Cc1cccc(CN2C(=O)CO[C@H]3CN(C(=O)C4CCOC4)C[C@@H]32)c1 (stereo not given in full)	none
Cn1c2c(ccc1=O)CC(NCc1nccs1)CC2 (stereo not given)	none
CC(C)CCN1[C@@H]2CCN(C(=O)[C@H]3CCCO3)CC[C@@H]2Oc2ccccc2S1(=O)=O	none
Cc1cccc(C)c1-n1nnnc1-c1cnccc1C(F)(F)F	none
C[C@H]1CN([C@@H](C)CO)C(=O)c2cccc(NS(=O)(=O)c3ccc(F)cc3)c2O[C@H]1CN(C)Cc1ccc(Cl)c(Cl)c1	Tgondii IFNg -78
CCc1ccc(C(=O)Nc2ccc(-c3nc(Cn4nc(C)cc4C)c(C)o3)cc2)cc1	none
COc1ccc(C)cc1NC(=O)Cn1c(=O)cc(-c2nc(C3CC3)no2)c2ccccc21	Tgondii IFNg -87
CCNC(=S)N1CCC(NC(=O)NC23CC4CC(CC(C4)C2)C3)CC1	none

Screening results as filed in PubChem BioAssay.
